Assay outcomes as filed in PubChem BioAssay.
Pf growth 48h: P. falciparum growth inhibition at 48 hours (one generation); Potency, µM (top dose mostly 28.7 µM), for inactives: top-dose activity change, negative = inhibition, hits mostly inhibitors; hit rate 5.9% among 310,000; P. falciparum luciferase growth in erythrocytes, 48 h; also: % is scaled to controls: 0 for no effect and ±100 for the full control effect
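In quantitative HTS format, infected erythrocytes bearing luciferase-reporter parasites were treated for a single generation at 37 C. Luminescence after adding detection reagent served as the growth measure.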
SARS PLpro yeast: blocks SARS-CoV papain-like protease in a yeast assay. S. cerevisiae expressing SARS-CoV PLpro, growth rescue. Potency, µM (doses to about 32.9 µM), without a hit: at the top dose activity, positive = growth rescue, most hits filed as activators. hit rate 0.19% among 330,000; calls by dose curve; also: 0% is about no effect; nearly all actives have a fitted effect of over 55% in size
NS1 inh: influenza NS1 inhibition; Potency, µM (doses to about 46.1 µM), for inactives: at the top dose activity, positive = more growth; hit rate 0.4% among 270,000; AID 2326; calls by dose curve; also: actives are rising curves; nearly all actives have a fitted effect of over 50% in size
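A cell-based growth assay was used: compounds that relieve NS1-induced slow growth of budding yeast raise OD600. Assay medium was yeast nitrogen base with ammonium sulphate and -URA supplement, pH 6.0, with 2% galactose.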
RE007 growth inh: less growth of the S. pombe RE007 Vpr strain; S. pombe RE007 Vpr strain, BacTiter-Glo ATP luminescence, 24 h; Potency, µM (top dose mostly 92.2 µM), for the others: at the top dose activity change, negative = less growth, actives largely listed as inhibitors; hit rate 0.21% among 360,000; active = well fitted falling curve with a large enough effect; inconclusive = small, poorly fitted or top-dose-only effect; inactive = no such curve, though single readings can be large or run the other way; also: % is scaled to controls: 0 for no effect and ±100 for the full control effect; nearly all actives have a fitted effect of over 50% in size
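Fission yeast RE007 carrying one integrated HIV-1 vpr copy, seeded at OD 0.01 in PMG+AL medium with 23 nL pinned compound. Grown 24 h at 30 degrees; viability read by BacTiter-Glo luminescence after 5 min.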
Pf growth 96h: P. falciparum growth inhibition at 96 hours; P. falciparum luciferase reporter growth, 96 h; Potency, µM (doses to about 28.7 µM), for the others: at the highest dose activity change, negative = inhibition, actives largely listed as inhibitors; hit rate 6.9% among 320,000; also: % is scaled to controls: 0 for no effect and ±100 for the full control effect
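Parasite growth measured via integrated firefly luciferase reporter in P. falciparum. Infected erythrocytes at 2% hematocrit, 0.05% parasitemia final were treated 96 hours at 37 C under 5% CO2, and luminescence was read.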
The depositor's hits bear a star; [ ] = dose if it differs, or a comment. This is a sample that favours compounds with a hit; in the whole collection about 9.5% have one here. Unless noted, calls follow the shape of the dose curve; as a rule, active = well fitted inhibition curve with a large enough effect; inconclusive = small, poorly fitted or top-dose-only effect, or another doubt; inactive = no such curve, though single readings can be large or run the other way. Potency is read from the fitted curve at half-maximal effect.

For COc1ccccc1Oc1ccc(S(=O)(=O)N2CCCCC2)cc1NC(=O)CCNC(C)=O the results were Pf growth 48h 12µM*, SARS PLpro yeast 1%, NS1 inh -12%, RE007 growth inh 3% and Pf growth 96h 5.9µM*.
CN(c1ccccc1C(=O)O)S(=O)(=O)c1ccc2c3c(cccc13)C(=O)N2 was read as Pf growth 48h 8%, SARS PLpro yeast 1%, NS1 inh -22%, RE007 growth inh 12% and Pf growth 96h 12µM*.
`CCc1nc2ccc(C(=O)Nc3ccc(NC(C)=O)cc3)cn2c1N(CCC(C)C)CCN(C)C` gave RE007 growth inh -25%.
CC(C)N=C(NC#N)SCc1ccc(Br)cc1 was read as Pf growth 48h inconclusive, SARS PLpro yeast 17%, NS1 inh 4%, RE007 growth inh -5% and Pf growth 96h 13µM*.
For CC1=C(C(=O)OCc2ccccc2)C(c2ccc(C(C)(C)C)cc2)NC(=O)N1CCCCCC(=O)O (stereo unspecified) the results were Pf growth 48h inconclusive, SARS PLpro yeast -29%, NS1 inh 15%, RE007 growth inh 12% and Pf growth 96h inconclusive.
Screening O=C(CSc1nn(-c2ccc(Cl)cc2)c(=S)s1)N1CCN(C(=O)c2ccco2)CC1 returned Pf growth 48h 4.7µM*, SARS PLpro yeast -2%, NS1 inh -55%, RE007 growth inh 0% and Pf growth 96h -14%.
O=C(Cc1ccccc1)Nc1nc2ccccc2[nH]1 was read as Pf growth 48h 58%, SARS PLpro yeast 6%, NS1 inh 0% and RE007 growth inh 2%.
`CCC(C)NC(=O)c1ccc2nc(-c3ccc(OC)c(OC)c3)c(-c3ccc(OC)c(OC)c3)nc2c1` (stereo unspecified) gave Pf growth 48h 2.9µM*, SARS PLpro yeast 1%, NS1 inh 0%, RE007 growth inh 8% and Pf growth 96h 13µM*.
NS(=O)(=O)c1cc(C(=O)N=Nc2c(O)[nH]c3ccccc23)ccc1Cl was read as Pf growth 48h 10µM*, SARS PLpro yeast 0%, NS1 inh 1%, RE007 growth inh 3% and Pf growth 96h 1.5µM*.
Cc1cc(NC(=O)CSc2nc3ccccc3c(=O)n2CCCC(=O)NCc2ccccc2)n[nH]1 was read as Pf growth 48h inconclusive, SARS PLpro yeast 4%, NS1 inh -1%, RE007 growth inh 3% and Pf growth 96h 33%.
For O=S1(=O)Nc2c(ccc3cccnc23)-c2ccccc21 the results were Pf growth 48h 2.6µM*, SARS PLpro yeast -40%, NS1 inh -194%, RE007 growth inh inconclusive and Pf growth 96h -1%[5.75 µM].
CCOC(=O)c1ccc(-n2ccnc2)c(NC(=O)c2cccc(Br)c2)c1 was read as Pf growth 48h 0%, SARS PLpro yeast 10%, NS1 inh 1%, RE007 growth inh 7% and Pf growth 96h 1%.
Screening CCc1c(C(C)=O)oc2ccc3c(C)cc(=O)oc3c12 returned Pf growth 48h inconclusive, SARS PLpro yeast 0%, NS1 inh 8%, RE007 growth inh 14% and Pf growth 96h inconclusive.
O=C(/C=C/c1ccc(Cl)cc1Cl)NCc1ccncc1 was read as Pf growth 48h inconclusive, SARS PLpro yeast 5%, NS1 inh 1%, RE007 growth inh 6% and Pf growth 96h 12µM*.
`Cc1ccc(-c2cc(C(=O)NCCCn3ccnc3)c3cc(Br)ccc3n2)o1` gave Pf growth 48h 9.3µM*, SARS PLpro yeast 2%, NS1 inh -31%, RE007 growth inh -8% and Pf growth 96h inconclusive.
`CCOc1ccc(-n2c(SCC(N)=O)nc3c(c2=O)SCC3)cc1` gave Pf growth 48h 8.3µM*, SARS PLpro yeast 2%, NS1 inh 7%, RE007 growth inh -2% and Pf growth 96h -30%.
For Cc1cccc(NC(=S)N=Nc2c(O)[nH]c3ccccc23)c1 the results were Pf growth 48h inconclusive, SARS PLpro yeast -5%, NS1 inh 11%, RE007 growth inh 3% and Pf growth 96h 2.9µM*.
For N/C(=N\OC(=O)COc1ccccc1)c1cccnc1 the results were Pf growth 48h -17%, SARS PLpro yeast 2%, NS1 inh 0%, RE007 growth inh -10% and Pf growth 96h -9%.
Screening COc1cc(C(C)=O)ccc1Oc1ncnc2c1cnn2-c1ccc(F)cc1 returned Pf growth 48h 164%, SARS PLpro yeast 4%, NS1 inh -8%, RE007 growth inh 1% and Pf growth 96h 177%.
Screening Cc1ccc(-n2c(NN)nc3ccccc3c2=O)c(C)c1 returned Pf growth 48h inconclusive, SARS PLpro yeast 10%, NS1 inh 27%, RE007 growth inh -7% and Pf growth 96h 9.3µM*.
Screening C=CCSC1=N/C(=C\c2ccc(C(=O)O)cc2)C(=O)S1 returned Pf growth 48h 12%, SARS PLpro yeast 0%, NS1 inh -2%, RE007 growth inh -9% and Pf growth 96h 0%.
Cc1cccc(OCC(O)Cn2c(=N)n(CCN3CCCCC3)c3ccccc32)c1 (stereo unspecified) was read as Pf growth 48h 2.9µM*, SARS PLpro yeast 8%, NS1 inh -7%, RE007 growth inh 1% and Pf growth 96h 2.6µM*.
CCCC[C@@H]1C=C(C(=O)O)[C@H](c2ccc(Br)cc2)N1S(=O)(=O)c1ccc(C)cc1 was read as SARS PLpro yeast 2% and RE007 growth inh 5%.
